# Source: PubChem BioAssay (NCI)
# This is part of a sample that, as a whole, favours compounds with a hit. Of some 83,000 tested, about 20% had one in any assay.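 Cells were grown in 96-well plates and exposed to the test compound at a single concentration for 48 hours; results are reported as percent growth, with values below 10 considered active.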 Unmarked numbers belong to inactive results. Activity calls are given as the source filed them.
# What was measured:
# Assay in all cases: NCI-60 one-dose screen, 48 h (100 = growth as untreated, 0 = no growth, -100 = all killed)
# Details in all cases: 10 µM unless noted
# HCT-15 colon = system: HCT-15 colon
# SNB-75 CNS = system: SNB-75 CNS
# SNB-19 CNS = system: SNB-19 CNS
# U251 CNS = system: U251 CNS
# PC-3 prostate = system: PC-3 prostate
# SK-MEL-5 melanoma = system: SK-MEL-5 melanoma
# UACC-62 melanoma = system: UACC-62 melanoma
# LOX IMVI melanoma = system: LOX IMVI melanoma
# SK-MEL-28 melanoma = system: SK-MEL-28 melanoma
# SK-MEL-2 melanoma = system: SK-MEL-2 melanoma
# EKVX NSCLC = system: EKVX NSCLC
# SN12C renal = system: SN12C renal
# UO-31 renal = system: UO-31 renal
# TK-10 renal = system: TK-10 renal
# ACHN renal = system: ACHN renal
# CAKI-1 renal = system: CAKI-1 renal
# CCRF-CEM leukemia = system: CCRF-CEM leukemia
# MOLT-4 leukemia = system: MOLT-4 leukemia
# A498 renal = system: A498 renal
SMILES,growth (HCT-15 colon),growth (SNB-75 CNS),growth (SNB-19 CNS),growth (U251 CNS),growth (PC-3 prostate),growth (SK-MEL-5 melanoma),growth (UACC-62 melanoma),growth (LOX IMVI melanoma),growth (SK-MEL-28 melanoma),growth (SK-MEL-2 melanoma),growth (EKVX NSCLC),growth (SN12C renal),growth (UO-31 renal),growth (TK-10 renal),growth (ACHN renal),growth (CAKI-1 renal),growth (CCRF-CEM leukemia),growth (MOLT-4 leukemia),growth (A498 renal)
C#CCNC(=O)[C@]1(C)CC[C@]2(C)CC[C@@H]3C(=CC[C@H]4[C@@]3(C)CC[C@H]3C(C)(C)C(=O)CC[C@]43C)[C@@H]2C1,98%,102%,102%,99.1%,64.6%,93.3%,83.2%,96.2%,102%,96.2%,100%,97.9%,80.5%,86.4%,98%,83.1%,69.4%,,
CCCCCCNC(=O)Oc1ccc(/C(=C(\C)c2ccccc2)c2ccc(OCCCN(C)C)cc2)cc1,25.9%,86.8%,80.5%,67.3%,79.7%,92.9%,56.1%,80.2%,88.3%,92.3%,91.1%,80.7%,57.8%,91.2%,97.9%,94.8%,77.6%,62.6%,
COc1cc2nc(-c3ccc(Cl)cc3)cc(OCCCN3CCOCC3)c2cc1OC,19.2%,37.5%,73.5%,47.3%,54%,-52.6% (active),-20.9% (active),-56% (active),60.1%,73.1%,55.7%,38.4%,59.6%,97.9%,40.6%,-12% (active),61.4%,56.4%,
COc1cc2c(=O)n(CCCN(C)C)c3c4cc5c(cc4ccc3c2cc1OC)OCO5,52.1%,90.2%,52.6%,55.8%,50.8%,71%,59.4%,36.3%,87.2%,89%,85%,50.4%,41.9%,84.5%,36.8%,62%,13.8%,-9.29% (active),
NCCCCCCNc1cc(-c2cccc(OC(F)(F)F)c2)nc2ccc(N3CCCC3)cc12,-54.2% (active),-32.4% (active),16.5%,-59% (active),-5.66% (active),-98.4% (active),,-93.6% (active),-83.4% (active),-63.6% (active),65.4%,-20.1% (active),-91.5% (active),-44.4% (active),-16.6% (active),-45.9% (active),-32.2% (active),,
O=C(/C=C/c1ccc(F)cc1)c1ccc(NC(=O)N2CCN(c3cc4c(cc3F)c(=O)c(C(=O)O)cn4C3CC3)CC2)cc1,101%,90.7%,88.1%,98.9%,96.6%,96.8%,78.2%,83.7%,90.6%,105%,94.5%,92.6%,77.9%,92.5%,106%,95.2%,90.9%,99.5%,
N#CC1C(C#N)C(C(=O)c2ccc(Br)cc2)N2c3ccccc3C=CC12 (stereo not drawn),23.7%,12%,80.4%,84.6%,76.8%,61.3%,63%,78.7%,95.7%,104%,63.9%,76.1%,48%,106%,89.4%,50.7%,84.9%,92.7%,67.7%
CSc1nc2sc3cccc(Cl)c3n2c(=N)c1C#N,111%,103%,109%,95.6%,90.8%,95.4%,90%,93.7%,115%,105%,90.1%,101%,68.5%,123%,95%,86.8%,86%,90%,56.2%
